The whole screen tested about 31,000 sequences, of which about 1,400 (4.5%) were called active.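 How the source made its calls: active means median seed-adjusted z-score above 1 or below -1; inactive means the rest.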 The full list was thinned out, with actives kept by preference.

This assay in a line: Novel Modifiers of Survival Motor Neuron (SMN) Protein: Gene Identification via Genome-wide siRNA Screen.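 Further: luminescence tracks full-length SMN protein made from the SMN2 reporter.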 To be noted: HEK293T SMN2-luciferase reporter, siRNA knockdown, 72 h; actives lie on both sides. The essentials:
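siRNA screen, 10418 genes ×3 siRNAs; 1 pmol/well, lipid reverse transfection into HEK293T SMN2-luc reporter line. 72 h, 37 °C, 5% CO2; ONE-Glo readout. Data: neg-ctrl normalized, log10, MAD; hit = MAD >1.0 or < -1.0.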
Regarding ACAUAGCCGUGUCCAGGUATT against GLYCTK, the median seed-adjusted z-score is 0.0328 (inactive).
The result for CGUUCAGUCCGUCACCCAATT against GATAD2A reads -0.715 (inactive); that for ACAAGAACCCUGACAAUAATT against DNAJB8, -1.09 (active).
GUGUCUCUGCUCUAAGUAATT against B4GALT1: the median seed-adjusted z-score is 0 (inactive).
As for GCAAGACCGUGAGACAACUTT against SENP7, the median seed-adjusted z-score is 0.547 (inactive).
The result for CUACCUCUCUUGUUUGGAATT against TRIP13 reads 1 (active).
Regarding AGAUCCUGUGGAUUAGAAATT against NEU4, the median seed-adjusted z-score was -0.152 (inactive).
Turning to GCCUUAAGGUAUUCGUGUATT against EXTL1, the median seed-adjusted z-score is 0 (inactive).
For AAAACUUACGAACAACAAATT against TBR1, the median seed-adjusted z-score is -0.388 (inactive).
The result for GGAGUAACCUGGAUGAGGATT against C3 reads 0.0281 (inactive).
In the case of CUAAGAUGGUUAUCAAGAATT against SLC1A2, the median seed-adjusted z-score is 0.249 (inactive).
Next, GAAAAGGGAUAACUACGAATT against HIVEP3: 0.516 (inactive).
The result for AGAUCGACUUGAUCGUGCATT against CDK10 reads 0.327 (inactive); that for GUAUGUCAAGGAGAACGGATT against CTSL2, -1.04 (active).
Next, GAGAUUGGGUGGAAGAGAATT against FOXD2: -0.0853 (inactive).
In the case of CCUACACGGUCCUUCGUAATT against HEPHL1, the median seed-adjusted z-score was 0.0681 (inactive).
With GGCCGUUACUUACCAGAGUTT against UROD, the median seed-adjusted z-score was 1.11 (active).
Turning to CCAUUGACAAUUCAACUUATT against ST8SIA1, the median seed-adjusted z-score is -0.25 (inactive).
Take CACGAAAUCAUGCAAAUCATT against RPL17: the median seed-adjusted z-score was -0.13 (inactive).
Consider ACCGAGACCUCAAACCUGATT against PSKH1, for which the median seed-adjusted z-score is -2.03 (active).
The result for CCUGAUGUCUUAUCUCAGATT against ZNF398 reads 0.119 (inactive).
The result for GGGAACUUCUUGGAACUUUTT against KLK12 reads 0.243 (inactive); that for GUGCUAAUCUCAAUACCGATT against ZRANB1, -0.347 (inactive); that for CCACUGUCCUGUUUGAGAUTT against FKBP6, -1.12 (active).
On to GGAACUCGUGCAUCUCCAATT against CD93, for which the median seed-adjusted z-score was -0.0879 (inactive).
For AGGUGAUGCAGGACAGAAATT against COL18A1, the median seed-adjusted z-score is -0.441 (inactive).
As for GGUCAGAACAUUCACCGAATT against CFTR, the median seed-adjusted z-score is -1.23 (active).
For UGACGUAGGCAUAAACGGATT against PCDH11Y, the median seed-adjusted z-score was 0.186 (inactive).
Next, CGAGGACACCCUUAGCAGUTT against ADRA1B: -0.472 (inactive); GUUUCACCAUCGUUCGUGATT against PROKR2: 0.328 (inactive); CCCUUACCCAAAACGAGAATT against CDK8: -1.47 (active).
Next, GAUACGAAAUGGUGUUAAATT against POLG2: 0 (inactive).
The result for GCAGUAUCGAGCUUCCGAATT against ACAD10 reads -0.269 (inactive).
Consider CCAUAACCUUAUUGACGCATT against LRFN4, for which the median seed-adjusted z-score was -0.076 (inactive).
Next, GAACCAGGAGAGAAUAGAATT against PDGFRL: 0.0203 (inactive).
In the case of CCAUCAUCCGGGAUGAGGATT against NPEPL1, the median seed-adjusted z-score is 1.12 (active).
The result for GCAAAGCCCUGUCAAACAATT against NPM2 reads 0.215 (inactive); that for GCAUUGGUCUAGAGCUUUATT against SCPEP1, -0.99 (inactive); that for CACCUCUAAUCAUCGAUGATT against UAP1, 0.0411 (inactive).
The result for GGCUUUUAAGACUAAGGAATT against TRIM69 reads 0.214 (inactive); that for CGGGAACUAUCCAAACAAUTT against DMBT1, -0.131 (inactive); that for AGUGGUCCCUUCACAGGAATT against GNRH2, 1.13 (active).
The result for GAAACUCUCUUCAAGUCUATT against CKB reads -0.236 (inactive); that for GGUUGGAUGCUAUAUACCATT against ROS1, -0.0561 (inactive).
Take AUGGUUACCUGUUCACCUATT against SLC7A10: the median seed-adjusted z-score was -0.732 (inactive).
The result for CAACUACAACUGUGAGAUUTT against SF3A3 reads -2.1 (active).
Turning to CUGUGGUCUCUGUCUCUUATT against GPR75, the median seed-adjusted z-score was 0 (inactive).
Next, ACCUCGGACUGGUACAUGATT against SLC38A3: -0.177 (inactive); GAAACGUGGUGAGACCUCATT against PRKX: 0.0341 (inactive); GGCUAUUAACCGAAGCAAATT against TSPAN31: -1.13 (active).
The result for CGAAGUGAGUGAUAACAGUTT against RNF157 reads 0.0197 (inactive); that for GGGUUUGCACUGAAACGAATT against CIR, -0.197 (inactive); that for GGAGUGCAAAAGGAACGAATT against APIP, -0.0945 (inactive).
Next, CGGUGACUGUGAACGGCAATT against DNAJB8: -1.09 (active); GGAGUACCGGCUAACAAUATT against MORC4: 0.13 (inactive); CGAACGACAGUUCCACAAATT against PDE6A: 1.25 (active).
Regarding GCCUUAGUGUGCCUCCCAATT against APLN, the median seed-adjusted z-score is 0.0181 (inactive).
Next, GGCUCCUCCUUGUACUCAATT against FOXO3: -0.712 (inactive).
The result for GGAGAGUUAAGAUCAAUGUTT against KCNB2 reads 1.22 (active).
The result for CGACAAUCUAACUUCCGUATT against CYTH3 reads 0.196 (inactive); that for GCCUUCUACACUUACAUGATT against EVX1, 1 (active); that for CCAUCCUUCAGGCGAAUUATT against ACTR8, -0.366 (inactive).
For GGUAGCUUCUGAUAAUGAUTT against LEO1, the median seed-adjusted z-score was 1.2 (active).
Next, GCACCAAGCAUUAUGAAAATT against SDCBP: 0.0325 (inactive); GCUGCUCUGUUGAUGCUUATT against POMT1: 0.327 (inactive); CCAAUUCCAGGUUAACUUUTT against S100A7A: 0.212 (inactive).
For the sequence GUAGAUAUGUGGAAACGGATT against FAM48A, the median seed-adjusted z-score is -0.506 (inactive).
Next, CAUUGGAAAGUGCGAGUUATT against HUWE1: 0.734 (inactive); GGAAAUGAGUGUCUGAACATT against CHMP6: -1.81 (active).
The result for CCAUCAACAUCGCAGAUGATT against ABHD11 reads -0.189 (inactive).
Next, AAUUGAGGAAUACAAAAGATT against PAX3: 0.0223 (inactive); GCCCUGGGUGGAUACUUGATT against PIM3: -1.01 (active).
Regarding CAGUGGAUGUUAUUCCUCATT against RNF128, the median seed-adjusted z-score is -0.377 (inactive).
The result for CAGGCUCACUCGCAAAGAATT against USP31 reads -0.755 (inactive); that for CGGUUGGAGUUGGAUGACATT against TRIB3, 0.00635 (inactive).
The result for GCACAAAUCUCAAUAUUCATT against GPSM3 reads -0.641 (inactive); that for AGAUACUGGUAUUGCUCGATT against SNRPB, -3.17 (active); that for GCAACACCAUCGUCUGUGATT against P2RY13, -0.0427 (inactive).
The result for GGGUGGACGUGGAUACUUATT against NFE2L1 reads 0.689 (inactive); that for GCAUUGCCUCUAUACCAGATT against MALT1, 0.442 (inactive).
With GGAUGACCAGGGUCUAUAATT against FMO4, the median seed-adjusted z-score was -0.359 (inactive).
Consider CAAUGGACAGAAUACACUUTT against ZNF614, for which the median seed-adjusted z-score is 0.0971 (inactive).
On to CGAGCAAUUUAGAGACUUATT against PCDHGA3, for which the median seed-adjusted z-score was 0.27 (inactive).
Next, UAAACUCGUUAGUCAAUUATT against SLC7A9: 0.194 (inactive); GGAUACUCUGAUGAAGAUATT against GNAQ: -1.23 (active); CGGGAUUUAUAGGCAAUGATT against RNASEH1: -0.0205 (inactive).
Consider GCAAUAGGAUGGAUGAUCATT against GPSM2, for which the median seed-adjusted z-score is -0.755 (inactive).
Take UGAGCAUGACUGAUUCCAATT against SFTPD: the median seed-adjusted z-score is 0.289 (inactive).
The result for GAAUAACCGUUGGUUUAAUTT against U2AF1 reads 2.08 (active); that for CUCCACUGCUUUUCCAAGATT against DBX2, 0.244 (inactive); that for GGUUGAAGCUUACUCCGGATT against DHX9, -0.687 (inactive).
The result for CAAGAGCACCGGUAAGGAATT against HSPA2 reads -0.0343 (inactive); that for ACUGGACAGUGGUAUCAGATT against UBASH3A, -1.1 (active); that for GGAUCGAUAUCAAGAUAUUTT against AVEN, 0.184 (inactive).
Next, GCUCAUUCCUUUUCGAGCATT against PEG3: 0.5 (inactive); AGAUGGUCCAAGAUCCAGATT against CHRM4: -0.856 (inactive).
CAACAUCUAUGAUUGGAAUTT against RFXANK: the median seed-adjusted z-score was -0.0665 (inactive).
The result for CAAGUACCCUGAUAGAGUUTT against ABHD4 reads -0.054 (inactive).
Next, AAUAUUUGCUGUUCGUCAATT against MOCS2: 0.0327 (inactive); GCGGGAGCAUUAUCUCAAATT against ZNF341: 0.356 (inactive).
The result for GAUCUUCGGUGAAUCAGAATT against MRC2 reads -1.34 (active); that for GUGUGGAUCUGUGGACUCATT against CRB2, 0 (inactive); that for CAAGGUCAUUAAUAAGGAUTT against CST5, 0.466 (inactive).
With GCUCAACUCUUAUUAGUCATT against ZNF485, the median seed-adjusted z-score was 0.445 (inactive).
CCACCUAUAAAGUUCUAAATT against CAPRIN1: the median seed-adjusted z-score is 1.36 (active).
The result for GCAACCACCUAUAUCCUCATT against P2RY10 reads -0.432 (inactive).
With CGUUCGACCUGAUCGCAAATT against ODZ2, the median seed-adjusted z-score is -0.0233 (inactive).
As for CUUCAGUACCUUAUCAUUATT against ST6GALNAC5, the median seed-adjusted z-score is -0.0321 (inactive).
Regarding GAAGAACUCGAAUAUGUCATT against ASNSD1, the median seed-adjusted z-score was 0.437 (inactive).

The values are drawn from PubChem BioAssay AID1347426 (Functional Genomics Laboratory (NCATS/FGL), 2020).
